Results published in the supplement of paper PMC10849652.
Targets with a hit are over-represented here; the source holds about 7,900 in all. About 0.6% of all pairs of compound and target were hits.

The targets below were run with c1cn2cc(-c3ccc4cn[nH]c4c3)nc(Nc3ccc(N4CCOCC4)cc3)c2n1 [entospletinib] (assay: log2 fold change, soluble protein after heating vs DMSO (PISA); higher = thermal stabilisation; K562 cells, 10 uM, 30 min; active = over 0.2 and 3.5 SD of the protein, either way, in both replicates (recomputed)).
Method in brief: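 K562 cells at 2×10^6 cells/mL were given 10 μM compound for 30 min. Aliquots then went through 3 min of heating across 48°C-58°C, were pooled, and were extracted in PBS with 0.5% NP-40 at 4°C, and the supernatant after 21,000xg for 90 min was quantified by TMTpro 16plex LC-MS/MS with channel sums equalised. Thermal stability relative to control samples, from duplicates, is given as log2 fold change.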

Chain of UniProt Q8N6S5 (Q8N6S5 whole entry, looked up): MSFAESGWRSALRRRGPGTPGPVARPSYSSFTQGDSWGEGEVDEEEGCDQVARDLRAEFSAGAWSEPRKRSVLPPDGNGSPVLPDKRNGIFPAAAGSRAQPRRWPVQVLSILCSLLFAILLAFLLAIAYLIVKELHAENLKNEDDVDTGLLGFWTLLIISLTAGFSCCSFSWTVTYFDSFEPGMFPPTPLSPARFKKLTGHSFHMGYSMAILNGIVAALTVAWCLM
Chain of UniProt Q9NP58 (Q9NP58 whole entry, looked up): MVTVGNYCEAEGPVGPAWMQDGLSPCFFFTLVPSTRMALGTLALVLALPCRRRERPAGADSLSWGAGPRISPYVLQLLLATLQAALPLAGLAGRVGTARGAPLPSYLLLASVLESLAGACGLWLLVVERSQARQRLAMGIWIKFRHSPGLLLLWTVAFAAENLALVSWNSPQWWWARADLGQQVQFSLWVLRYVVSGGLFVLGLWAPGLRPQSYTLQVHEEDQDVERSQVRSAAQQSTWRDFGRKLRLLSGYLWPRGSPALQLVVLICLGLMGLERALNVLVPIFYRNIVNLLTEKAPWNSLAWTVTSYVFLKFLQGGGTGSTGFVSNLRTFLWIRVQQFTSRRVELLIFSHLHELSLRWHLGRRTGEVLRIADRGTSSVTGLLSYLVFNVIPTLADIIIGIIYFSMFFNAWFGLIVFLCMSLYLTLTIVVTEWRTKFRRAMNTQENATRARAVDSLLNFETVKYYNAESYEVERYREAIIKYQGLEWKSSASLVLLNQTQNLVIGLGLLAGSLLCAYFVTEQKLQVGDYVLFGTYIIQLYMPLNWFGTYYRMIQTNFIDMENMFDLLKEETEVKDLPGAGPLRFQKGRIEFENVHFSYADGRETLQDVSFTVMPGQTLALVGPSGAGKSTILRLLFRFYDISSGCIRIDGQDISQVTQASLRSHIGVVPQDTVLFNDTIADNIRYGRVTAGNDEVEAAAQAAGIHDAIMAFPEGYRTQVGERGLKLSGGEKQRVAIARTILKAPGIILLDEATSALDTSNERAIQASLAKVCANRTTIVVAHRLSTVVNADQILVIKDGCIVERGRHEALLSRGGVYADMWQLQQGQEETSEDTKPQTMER
Chain of UniProt P49748 (P49748 whole entry, looked up): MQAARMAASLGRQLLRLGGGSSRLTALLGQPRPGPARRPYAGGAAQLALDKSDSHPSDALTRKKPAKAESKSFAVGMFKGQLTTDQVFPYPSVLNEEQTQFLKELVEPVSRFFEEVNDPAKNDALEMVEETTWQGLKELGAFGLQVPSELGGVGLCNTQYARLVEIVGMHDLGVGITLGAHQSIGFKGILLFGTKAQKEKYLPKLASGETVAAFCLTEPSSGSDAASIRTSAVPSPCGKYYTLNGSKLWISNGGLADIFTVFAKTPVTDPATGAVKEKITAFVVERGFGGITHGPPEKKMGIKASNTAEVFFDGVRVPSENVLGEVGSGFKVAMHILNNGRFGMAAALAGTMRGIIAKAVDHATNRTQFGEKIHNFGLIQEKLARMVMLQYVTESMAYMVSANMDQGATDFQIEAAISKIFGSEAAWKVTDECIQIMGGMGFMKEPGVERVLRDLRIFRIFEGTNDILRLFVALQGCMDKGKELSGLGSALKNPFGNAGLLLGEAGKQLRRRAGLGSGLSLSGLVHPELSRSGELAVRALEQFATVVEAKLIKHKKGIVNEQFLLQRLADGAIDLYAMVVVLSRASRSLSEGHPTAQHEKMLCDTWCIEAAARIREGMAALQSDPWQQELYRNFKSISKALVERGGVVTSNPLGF
Chain of UniProt Q8WUW1 (Q8WUW1 whole entry, looked up): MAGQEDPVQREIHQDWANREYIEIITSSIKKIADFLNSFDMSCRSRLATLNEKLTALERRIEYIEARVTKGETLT
Chain of UniProt Q9Y312 (Q9Y312 whole entry, looked up): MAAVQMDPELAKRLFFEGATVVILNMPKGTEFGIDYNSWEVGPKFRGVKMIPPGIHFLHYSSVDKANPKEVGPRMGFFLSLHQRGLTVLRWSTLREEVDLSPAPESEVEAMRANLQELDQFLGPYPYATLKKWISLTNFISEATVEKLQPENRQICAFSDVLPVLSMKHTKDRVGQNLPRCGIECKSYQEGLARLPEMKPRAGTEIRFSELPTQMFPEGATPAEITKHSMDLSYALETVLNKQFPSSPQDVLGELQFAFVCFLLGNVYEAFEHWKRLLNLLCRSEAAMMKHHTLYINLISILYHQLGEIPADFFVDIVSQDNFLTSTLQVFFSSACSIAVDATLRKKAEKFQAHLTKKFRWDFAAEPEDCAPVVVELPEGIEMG
Chain of UniProt Q9HC16 (Q9HC16 whole entry, looked up): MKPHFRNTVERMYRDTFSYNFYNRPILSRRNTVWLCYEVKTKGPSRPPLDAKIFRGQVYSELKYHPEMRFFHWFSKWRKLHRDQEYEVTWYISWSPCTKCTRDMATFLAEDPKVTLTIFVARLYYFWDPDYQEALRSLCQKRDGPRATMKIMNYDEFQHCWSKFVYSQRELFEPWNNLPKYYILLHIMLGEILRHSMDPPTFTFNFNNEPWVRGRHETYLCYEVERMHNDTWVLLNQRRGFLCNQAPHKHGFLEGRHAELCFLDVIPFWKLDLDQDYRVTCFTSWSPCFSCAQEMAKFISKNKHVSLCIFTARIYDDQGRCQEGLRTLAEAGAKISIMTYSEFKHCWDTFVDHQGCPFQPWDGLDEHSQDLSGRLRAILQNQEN
Chain of UniProt Q9NWX5 (Q9NWX5 whole entry, looked up): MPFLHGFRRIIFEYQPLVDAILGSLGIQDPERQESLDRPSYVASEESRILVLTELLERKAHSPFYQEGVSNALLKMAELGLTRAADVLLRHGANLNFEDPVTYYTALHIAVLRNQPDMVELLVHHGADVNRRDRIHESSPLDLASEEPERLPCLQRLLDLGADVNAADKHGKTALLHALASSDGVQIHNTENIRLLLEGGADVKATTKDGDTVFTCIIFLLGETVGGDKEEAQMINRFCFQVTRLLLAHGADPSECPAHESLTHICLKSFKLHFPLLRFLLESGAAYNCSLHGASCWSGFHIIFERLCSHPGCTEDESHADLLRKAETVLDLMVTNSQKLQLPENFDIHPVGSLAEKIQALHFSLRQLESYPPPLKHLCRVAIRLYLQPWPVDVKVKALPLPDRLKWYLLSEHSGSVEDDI
Chain of UniProt O94973 (O94973 whole entry, looked up): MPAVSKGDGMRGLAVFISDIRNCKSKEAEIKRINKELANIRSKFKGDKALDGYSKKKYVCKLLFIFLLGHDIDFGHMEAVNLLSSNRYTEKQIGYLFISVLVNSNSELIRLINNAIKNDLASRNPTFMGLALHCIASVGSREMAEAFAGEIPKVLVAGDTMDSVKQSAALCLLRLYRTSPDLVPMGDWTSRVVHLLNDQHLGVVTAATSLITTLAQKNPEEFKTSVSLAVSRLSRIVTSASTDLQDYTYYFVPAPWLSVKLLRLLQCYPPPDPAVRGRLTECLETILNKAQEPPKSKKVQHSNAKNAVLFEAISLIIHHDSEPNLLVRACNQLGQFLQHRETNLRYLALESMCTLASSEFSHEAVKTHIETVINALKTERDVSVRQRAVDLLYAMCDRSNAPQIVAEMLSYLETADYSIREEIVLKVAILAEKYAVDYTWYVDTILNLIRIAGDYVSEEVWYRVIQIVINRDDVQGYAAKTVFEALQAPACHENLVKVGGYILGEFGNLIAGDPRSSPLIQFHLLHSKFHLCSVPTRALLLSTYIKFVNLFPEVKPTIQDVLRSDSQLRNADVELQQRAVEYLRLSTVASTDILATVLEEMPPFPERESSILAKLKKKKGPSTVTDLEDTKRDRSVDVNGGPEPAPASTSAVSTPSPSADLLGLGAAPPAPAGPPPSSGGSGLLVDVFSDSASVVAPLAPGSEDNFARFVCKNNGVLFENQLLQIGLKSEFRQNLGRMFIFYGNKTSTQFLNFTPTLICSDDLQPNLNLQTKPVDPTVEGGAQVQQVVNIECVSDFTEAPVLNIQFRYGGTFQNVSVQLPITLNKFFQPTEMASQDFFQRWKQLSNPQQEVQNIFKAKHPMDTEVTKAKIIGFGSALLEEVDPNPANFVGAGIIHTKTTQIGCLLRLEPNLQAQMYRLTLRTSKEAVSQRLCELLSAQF
Chain of UniProt P31939 (P31939 whole entry, looked up): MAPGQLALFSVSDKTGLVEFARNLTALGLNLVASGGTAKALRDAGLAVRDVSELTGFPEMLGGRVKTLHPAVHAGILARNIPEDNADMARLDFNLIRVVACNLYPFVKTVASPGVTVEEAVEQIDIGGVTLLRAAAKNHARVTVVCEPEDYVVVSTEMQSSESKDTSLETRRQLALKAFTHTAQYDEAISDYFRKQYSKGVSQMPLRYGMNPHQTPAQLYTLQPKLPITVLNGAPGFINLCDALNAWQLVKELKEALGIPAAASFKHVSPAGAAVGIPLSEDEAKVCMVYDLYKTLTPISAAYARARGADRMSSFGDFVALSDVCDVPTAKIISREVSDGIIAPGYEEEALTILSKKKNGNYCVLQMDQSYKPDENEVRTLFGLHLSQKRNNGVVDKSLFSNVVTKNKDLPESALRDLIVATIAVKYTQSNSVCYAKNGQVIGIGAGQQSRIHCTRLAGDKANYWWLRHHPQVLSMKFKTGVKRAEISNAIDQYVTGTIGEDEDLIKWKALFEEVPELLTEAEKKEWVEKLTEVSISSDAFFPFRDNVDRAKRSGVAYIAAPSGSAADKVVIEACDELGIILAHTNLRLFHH
Chain of UniProt Q66PJ3 (Q66PJ3 whole entry, looked up): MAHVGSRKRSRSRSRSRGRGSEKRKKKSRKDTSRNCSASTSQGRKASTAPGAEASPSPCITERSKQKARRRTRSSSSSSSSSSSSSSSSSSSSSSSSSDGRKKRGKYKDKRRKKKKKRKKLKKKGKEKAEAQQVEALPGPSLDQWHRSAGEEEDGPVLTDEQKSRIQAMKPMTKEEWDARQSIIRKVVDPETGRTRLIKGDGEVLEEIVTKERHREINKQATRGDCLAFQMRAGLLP

Which log2 fold change does the source give for ACADVL isoform 3 (UniProt P49748) here?
The log2 fold change was 0.002 (inactive).

ARL6IP6 (UniProt Q8N6S5) was tested. Which log2 fold change did it give?
The log2 fold change was -0.091 (inactive).

With ATIC (UniProt P31939) as the target, how does the log2 fold change read?
Its log2 fold change is 0.045 (inactive).

With APOBEC3G (UniProt Q9HC16) as the target, how does the log2 fold change read?
The log2 fold change was 0.126 (inactive).

With AARSD1 isoform 3 (UniProt Q9BTE6) as the target, how does the log2 fold change read?
The log2 fold change was -0.066 (inactive).

Which log2 fold change does the source give for ARFGAP1 (UniProt Q8N6T3) here?
Its log2 fold change is -0.032 (inactive).

ABCB6 (UniProt Q9NP58) was tested. Which log2 fold change did it give?
Its log2 fold change is 0.026 (inactive).

Which log2 fold change does the source give for ARL6IP4 (UniProt Q66PJ3) here?
The log2 fold change was 0.034 (inactive).

Which log2 fold change does the source give for AAR2 (UniProt Q9Y312) here?
The log2 fold change was -0.017 (inactive).

Which log2 fold change does the source give for ATP6AP1 (UniProt Q15904) here?
Its log2 fold change is -0.012 (inactive).

How did the log2 fold change turn out when ABCA3 (UniProt Q99758) was run?
The log2 fold change was 0.141 (inactive).

How did the log2 fold change turn out when AP2A2 isoform 2 (UniProt O94973) was run?
The log2 fold change was 0.059 (inactive).

How did the log2 fold change turn out when AP2A1 (UniProt O95782) was run?
The log2 fold change was 0.017 (inactive).

For ACAP2 (UniProt Q15057), which log2 fold change is on record?
Its log2 fold change is -0.073 (inactive).

For ASB6 (UniProt Q9NWX5), which log2 fold change is on record?
The log2 fold change was -0.065 (inactive).

Which log2 fold change does the source give for BRK1 isoform 2 (UniProt Q8WUW1) here?
The log2 fold change was 0.047 (inactive).
